Screening results as filed in PubChem.
The list is not random: actives were taken first. Their share in the collection is about 3.2%.
FBA Mtb inh: Mtb fructose-bisphosphate aldolase inhibition. inhibition, % at 1 µM. AID 588726. 2.3% of 360,000 active. purified M. tuberculosis FBA, fluorescence read-out. P9WQA3; in the data active means inhibition above about 27%;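 further: 0% = vehicle and 100% = reference inhibitor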
Yp Topo-I inh: Y. pestis Topo-I inhibition via cleavage products. Y. pestis Topo-I cleavage product accumulation, plate reader. activity, % at 10 µM. 0.064% of 360,000 active. AID 504884; in the data active means activity above about 50%, passing the limit was not always enough
GDH-TPI counter-1: GDH-TPI coupled enzyme inhibition counter-screen. GDH-TPI coupled enzyme counterscreen, NADH absorbance. inhibition, % at 4.8 µM. 1.2% of 360,000 active. AID 588335; in the data active means inhibition above about 30%;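 further: 0% = DMSO wells and 100% = wells lacking the enzyme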
PrPC surface inh: cell surface PrPC inhibition, primary TR-FRET screen; P04156; TR-FRET read-out; inhibition, % at 13.8 µM; 0.43% of 370,000 active; AID 720596; in the data active means inhibition above about 24%; further: 0% = median of the test wells and 100% = reference compound wells
TcdB inh: inhibitors of Clostridioides difficile toxin B glycohydrolase; P18177; TcdB glycohydrolase enzymatic assay, plate reader; inhibition, % at 9.99 µM; 0.24% of 350,000 active; AID 652162
Mtb FBA inh conf: Mtb FBA inhibition, confirmed; shares compounds with FBA Mtb inh; purified M. tuberculosis FBA, fluorescence read-out; inhibition, % at 1 µM; 78% of 5,600 active; AID 651616; in the data active means inhibition above about 27%;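 further: 0% = vehicle wells and 100% = reference inhibitor wells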
GDH-TPI counter-2: GDH-TPI inhibition counter-screen for FBA inhibitors. shares compounds with FBA Mtb inh. GDH-TPI coupled enzyme counterscreen, fluorescence. inhibition, % at 1 µM. 81% of 5,600 active. AID 652141
* = called active by the depositor. Unless noted, no stated cut-off is given here; in the data, active means inhibition above about 10%; inactive means the rest.

For O=C(Nc1cccc(-c2cn3ccccc3n2)c1)c1ccccc1 the results were FBA Mtb inh 3.5, Yp Topo-I inh 0.2, GDH-TPI counter-1 4.3, PrPC surface inh -6.3 and TcdB inh 1.8.
For CCCc1cc(=O)oc2cc(C)cc(OCC(=O)NC3CC3)c12 the results were FBA Mtb inh 92.7*, Yp Topo-I inh 0.6, GDH-TPI counter-1 13.7, PrPC surface inh -1.6, TcdB inh 0.7, Mtb FBA inh conf 1.0 and GDH-TPI counter-2 1.8.
For COc1ccc(NC(=O)N(C)C[C@H]2Oc3c(NC(=O)c4ccncc4)cccc3C(=O)N([C@@H](C)CO)C[C@@H]2C)cc1 the results were TcdB inh -0.6.
Screening Cc1c(C)c2ccc(OCC(=O)NC3CCN(Cc4ccccc4)CC3)c(C)c2oc1=O returned FBA Mtb inh 37.5*, Yp Topo-I inh 0.8, GDH-TPI counter-1 6.6, PrPC surface inh -1.2, TcdB inh 0.4, Mtb FBA inh conf 60.2* and GDH-TPI counter-2 48.0*.
Screening COc1cccc(-c2c(-c3cc(OC)cc(OC)c3)n(C)c3ccc(-c4ccc5[nH]ccc5c4)cc23)c1 returned FBA Mtb inh 42.2*, Yp Topo-I inh 1.3, GDH-TPI counter-1 24.4, PrPC surface inh 2.2, Mtb FBA inh conf active and GDH-TPI counter-2 active.
COc1ccc(Nc2oc(-c3ccc(F)cc3)nc2C#N)cc1 was read as FBA Mtb inh 1.7, Yp Topo-I inh -0.5, GDH-TPI counter-1 6.1, PrPC surface inh -1.4 and TcdB inh 2.4.
Screening Cc1cc2oc(=O)cc(CN(C)Cc3ccccc3F)c2cc1Cl returned FBA Mtb inh 0.8, Yp Topo-I inh 0.0, GDH-TPI counter-1 17.1, PrPC surface inh -11.7 and TcdB inh 0.3.
CCCc1cc(CCC)n2nc(N)nc2n1 was read as FBA Mtb inh 31.9*, Yp Topo-I inh 5.7, GDH-TPI counter-1 4.9, PrPC surface inh -1.6, TcdB inh 1.4, Mtb FBA inh conf active and GDH-TPI counter-2 178.8*.
For COc1ccc(C)cc1NC(=O)C(OC(=O)C1=NNC(=O)CC1)c1ccccc1 (stereo unspecified) the results were FBA Mtb inh -1.2, Yp Topo-I inh 1.6, GDH-TPI counter-1 14.4, PrPC surface inh -0.3 and TcdB inh 12.7*.
For COc1ccc2nc3oc(C(=O)N4CCCCC4)cc3cc2c1 the results were FBA Mtb inh 56.6*, Yp Topo-I inh 23.3, GDH-TPI counter-1 24.4, PrPC surface inh -26.7, Mtb FBA inh conf 83.9* and GDH-TPI counter-2 63.3*.
C[C@@H]1CN([C@H](C)CO)C(=O)c2cc(NC(=O)Nc3ccc4c(c3)OCO4)ccc2O[C@@H](C)CCCCO[C@H]1CN(C)Cc1ccc(C(=O)O)cc1 was read as TcdB inh 0.1.
COCCN(CCOC)C(=O)Nc1ccc(Cl)cc1 was read as FBA Mtb inh 2.3, Yp Topo-I inh -5.5, GDH-TPI counter-1 21.9, PrPC surface inh 4.0 and TcdB inh 4.1.
Screening O=c1c(-c2ccc(Cl)cc2)coc2c(CN3CCOCC3)c(O)ccc12 returned FBA Mtb inh 30.4*, Yp Topo-I inh 0.5, GDH-TPI counter-1 25.4, PrPC surface inh 3.6, Mtb FBA inh conf 29.9* and GDH-TPI counter-2 19.1*.
For CCN(C(=S)Nc1cccnc1)c1cccc2ccccc12 the results were FBA Mtb inh 48.8*, Yp Topo-I inh 6.1, GDH-TPI counter-1 4.8, PrPC surface inh 0.0, TcdB inh 0.3, Mtb FBA inh conf 147.6* and GDH-TPI counter-2 128.0*.
COc1ccc(-c2ccc3oc(-c4ccc(OC)cc4)c(C#CCCO)c3c2)cc1 was read as FBA Mtb inh 9.3, Yp Topo-I inh 6.0, GDH-TPI counter-1 29.1, PrPC surface inh -3.1 and TcdB inh 1.3.
Cc1noc(C)c1S(=O)(=O)Nc1ccc2c(c1)C(=O)N([C@@H](C)CO)C[C@@H](C)[C@@H](CN(C)CC1CCCCC1)OCCCC[C@H](C)O2 was read as TcdB inh -0.7.
CN1CCN(Cc2c(O)ccc3cc(Br)ccc23)CC1 was read as PrPC surface inh 4.2 and TcdB inh 1.7.
Screening CCOc1c2ccc(C(=O)NCCCCc3ccccc3)cc2nn1C returned FBA Mtb inh 60.0*, Yp Topo-I inh 36.6, GDH-TPI counter-1 10.3, PrPC surface inh -3.0, TcdB inh 0.2, Mtb FBA inh conf 2.8 and GDH-TPI counter-2 0.3.
`C[C@@H]1CCCCO[C@H](CN(C)Cc2ccncc2)[C@H](C)CN([C@@H](C)CO)C(=O)c2cc(NS(C)(=O)=O)ccc2O1` gave TcdB inh 0.2.
Screening O=C(CN1C(=O)/C(=C\c2ccccc2Br)Oc2ccccc21)NCCCN1CCOCC1 returned FBA Mtb inh 41.0*, Yp Topo-I inh 11.8, GDH-TPI counter-1 18.1, PrPC surface inh -2.3, TcdB inh 0.0, Mtb FBA inh conf 58.2* and GDH-TPI counter-2 53.4*.
Screening COc1ccc(-c2cc(C(=O)N3CCN(c4ccccc4)CC3)c3ccccc3n2)cc1 returned FBA Mtb inh 30.1*, Yp Topo-I inh 14.2, GDH-TPI counter-1 13.8, PrPC surface inh 3.8, TcdB inh 0.1, Mtb FBA inh conf 3.6 and GDH-TPI counter-2 -8.2.
Screening COc1ccc(-c2cnc3c(c2)C(=O)N([C@@H](C)CO)C[C@@H](C)[C@@H](CN(C)C(=O)C2CCC2)O3)cc1 returned TcdB inh -0.9.
For CCSc1nnc(-c2ccc(S(=O)(=O)N3CCCC3)cc2)n1C the results were FBA Mtb inh 32.7*, Yp Topo-I inh 2.1, GDH-TPI counter-1 2.8, PrPC surface inh 8.7, Mtb FBA inh conf -1.8 and GDH-TPI counter-2 -7.7.
COc1ccc(OC)c(-c2csc(NC(=O)Cc3ccc(F)cc3)n2)c1 was read as FBA Mtb inh -1.7, Yp Topo-I inh -9.2, GDH-TPI counter-1 3.0, PrPC surface inh 14.2 and TcdB inh 0.6.
For Cc1cc(N2CCOCC2)nc2ccc(NC(=S)N3CCCCC3C)cc12 (stereo unspecified) the results were FBA Mtb inh 35.9*, Yp Topo-I inh 10.5, GDH-TPI counter-1 14.5, PrPC surface inh 7.3, TcdB inh 1.6, Mtb FBA inh conf 121.9* and GDH-TPI counter-2 95.1*.
`C[C@@H](NC(=O)C[C@H]1CC[C@H](NC(=O)Nc2ccc3c(c2)OCO3)[C@H](CO)O1)c1ccccc1` gave TcdB inh -2.5.
Screening Cn1c(=O)c2nc(-c3ccccc3)c(-c3ccccc3)nc2n(C)c1=O returned FBA Mtb inh 44.2*, Yp Topo-I inh 5.6, GDH-TPI counter-1 13.2, PrPC surface inh 0.6, TcdB inh 0.6, Mtb FBA inh conf 81.0* and GDH-TPI counter-2 77.8*.
`C[C@@H]1CN([C@H](C)CO)C(=O)c2cc(NC(=O)Nc3ccc4c(c3)OCO4)ccc2O[C@H]1CN(C)Cc1ccc(C(F)(F)F)cc1` gave TcdB inh 0.0.
`CCOC(=O)c1nnc(-c2ccccc2)[nH]c1=O` gave FBA Mtb inh -0.4, Yp Topo-I inh -4.5, GDH-TPI counter-1 8.7, PrPC surface inh -2.7 and TcdB inh 1.0.
`Cc1ccc(S(=O)(=O)N(C)C[C@@H]2Oc3ccc(NS(=O)(=O)c4c(C)noc4C)cc3C(=O)N([C@@H](C)CO)C[C@@H]2C)cc1` gave TcdB inh -0.8.
